Assay outcomes from PubChem BioAssay.
Vc quorum ag: quorum light induction in luxS cqsA deficient V. cholerae | V. cholerae BH1578 lux reporter, luminescence, 6 h | activation, % at 18.7 µM | 350,000 compounds, 0.16% hits | AID 588436; in the data active means activation mostly above about 9.7%, no sharp cut-off
Sa ugtP lethal: compounds lethal to S. aureus RN4220 ugtP deletion mutant; OD600 growth, 16 h; growth inhibition, % (no concentration beside the values); 330,000 compounds, 0.54% hits; in the data active means growth inhibition above about 68%;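 further: plate controls were untreated wells for no effect and antibiotic for full effect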
CCHF vOTU inh: CCHFV vOTU protease inhibition. 370,000 compounds, 0.55% hits. inhibition, % at 11.5 µM. Pep-AMC fluorescence; in the data active means inhibition above about 30%; further: 0% = vehicle wells with enzyme and 100% = no enzyme wells
PfHsp40 rescue: compounds rescuing yeast from Plasmodium falciparum HSP40 toxicity; 340,000 compounds, 0.68% hits; S. cerevisiae expressing PfHsp40, growth rescue, ATP luminescence; growth rescue, % at 12.5 µM; AID 504582; in the data active means growth rescue above about 28%, passing the limit was not always enough;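 further: yeast W303a lacking pdr1 and pdr3 grown in galactose medium; growth measured after three days at 30 °C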
Mtb hypoxia rep: reduces hypoxia-regulated biosensor signal in M. tuberculosis; M. tuberculosis hypoxia-regulated fluorescent reporter, fluorescence; fluorescence inhibition, % (concentration not given with the values); 300,000 compounds, 0.1% hits; in the data active means fluorescence inhibition mostly above about 23%, no sharp cut-off; inactive means mostly below about 17%
RN4220 kill: S. aureus RN4220 growth inhibition; OD600, 16 h; inhibition, % (no concentration beside the values); 330,000 compounds, 0.33% hits; in the data active means inhibition above about 85%;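 further: plate controls were untreated cells for no effect and reference antibiotic for full effect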
Numbers without * were called inactive; i = inactive; . = no result given. Shown are actives, neighbours in structure and some others; about 1.7% of the full set was active somewhere.

SMILES	Vc quorum ag	Sa ugtP lethal	CCHF vOTU inh	PfHsp40 rescue	Mtb hypoxia rep	RN4220 kill
O=C(O)c1ccccc1C=NNC(=O)C1CCCCC1	.	3.2	.	.	-0.2	9.3
COc1ccc(CNC(=O)/C=C/c2ccc(OCCCF)cc2)cc1	i	0.2	14.0	0.4	.	0.2
Cc1c(Cl)cccc1NS(=O)(=O)c1ccc2c(c1)C1C=CCC1C(c1ccc(C(=O)O)cc1)N2 (stereo not given)	-0.1	37.2	.	34.8*	3.2	41.8
C#CCOCCOCCOCCNc1nc(N2CCN(C(=O)[C@H]([C@@H](C)CC)n3cc(CCCCN)nn3)CC2)nc(N2CCN(C(=O)[C@H](CCCCN)n3cc(CCCC)nn3)CC2)n1	i	.	-3.0	33.0*	.	.
OC(CNCCC1C=Nc2ccccc21)Cn1c2ccc(Cl)cc2c2cc(Cl)ccc21 (stereo not given)	-0.3	100.8*	7.9	-0.3	-3.3	100.5*
COc1cccc(-c2nnc(NC(=O)c3cccc(F)c3)o2)c1	-0.2	98.3*	2.2	-1.3	-1.7	98.1*
O=C1C=CCC(C=Cc2ccccc2)O1 (stereo not given)	.	-0.2	.	.	18.6	4.2
O=c1cc(-c2ccccc2)[nH]n1-c1nc2ccccc2s1	i	91.5*	9.7	-0.8	.	80.5
COc1cccc(C(=O)Nc2sc(C(C)C)cc2C(N)=O)c1OC	i	6.7	7.6	604.0*	-14.3	2.0
COc1cc(/C=C/c2nc3ccccc3c(=O)[nH]2)ccc1O	i	.	2.5	.	.	.
COc1ccc(C=NNC(=O)CCn2c3ccccc3c3ccccc32)cc1OC	.	-8.4	.	.	4.0	2.0
CC(=O)N1CCN(c2ccc(NC(=O)c3ccc4c(c3)OCO4)cc2)CC1	i	-4.6	9.1	105.9*	-4.8	-2.3
CC(=NNC(=O)c1cccc(S(=O)(=O)N2CCCC2)c1)c1ccncc1	.	-0.7	.	.	1.0	1.1
c1ccc2c(CC3CNCCN3CCC34CC5CC(CC(C5)C3)C4)cccc2c1 (stereo not given)	.	3.1	.	.	6.7	6.4
CC1C(=O)OC2C1CC[C@@]1(C)C(=O)C=C[C@@](C)(O)C21 (stereo not given in full)	.	-1.8	.	.	1.5	2.8
CC1(C)COCN1S(=O)(=O)c1ccc(C(=O)Nc2nnc(-c3ccc(Cl)s3)o2)cc1	.	98.4*	.	.	4.8	99.6*
COc1ccc(-c2ccc3n2Cc2cnnn2-c2ccccc2-3)cc1	-1.4	.	-7.2	136.7*	.	.
O=C(NC1CC1)C1=CC(c2coc3ccccc3c2=O)CC(OCc2ccc(CO)cc2)O1 (stereo not given)	.	1.2	.	.	3.1	2.6
Nc1nc(CSc2n[nH]c(-c3ccccc3)n2)nc(Nc2ccccc2)n1	i	5.6	3.3	68.2*	.	4.1
CCCOc1ccc(CSC(=N)N)cc1C(=O)OC	-0.7	6.8	-6.4	-0.3	-4.3	2.0
COc1ccc2c(c1)C1C=CCC1C(c1cc3c(cc1Br)OCO3)N2 (stereo not given)	-0.5	55.9	8.7	67.8*	-0.1	-8.2
FC(F)(F)Oc1ccc(C2NCc3ccccc3-n3cccc32)cc1 (stereo not given)	-1.9	93.6*	-0.6	-0.4	-10.6	18.4
COc1cccc(C(=O)NC2CCSC2=O)c1 (stereo not given)	i	-0.7	7.2	-1.1	5.8	3.3
CCCCOC(=O)Cn1c(=O)n(CC(=O)OCCCC)c2ccccc21	0.6	0.2	14.8	-1.2	.	1.6
CCCOc1ccc(CCCN=C(N)N)cc1Cl	i	100.6*	-2.2	.	6.6	36.8
SMILES	Vc quorum ag	Sa ugtP lethal	CCHF vOTU inh	PfHsp40 rescue	Mtb hypoxia rep	RN4220 kill
O=C(CSc1nc2ccccc2[nH]1)NN=C/C=C\c1ccccc1[N+](=O)[O-]	.	96.9*	.	.	5.9	97.8*
CN(Cc1cn(C)c2ccccc12)C(=S)Nc1cc(F)cc(F)c1	3.7	-0.3	0.9	57.4*	-4.4	-4.1
Cc1ccccc1CN1C(=O)C2Cc3c([nH]c4ccccc34)C(C)(C)N2C1=O (stereo not given)	.	-4.1	.	.	7.2	-10.1
Oc1ccc(-c2csc(-c3c[nH]c4ccccc34)n2)c(O)c1	-0.3	-36.9	18.4	8.8	0.3	-3.2
COc1ccc(Br)cc1C=NNc1ccc(S(=O)(=O)Nc2ccccc2C(=O)O)cc1[N+](=O)[O-]	.	99.5*	.	.	10.8	99.5*
O=C1N(c2ccc(Cl)cc2)C(c2ccccc2)N2CCCN12 (stereo not given)	-0.2	3.1	-4.6	1.2	-4.6	-3.1
O=C(COc1c(F)c(F)c(C(F)(F)F)c(F)c1F)Nc1ccc(N2CCOCC2)c(Cl)c1	i	-31.8	4.3	29.7*	-11.8	-6.9
